KDM5B inh: KDM5B demethylase inhibition; Potency, µM (highest dose often 57.7 µM), most hits filed as inhibitors; Q9UGL1; KDM5B demethylase, FDH-coupled NADH fluorescence (FDH is formaldehyde dehydrogenase); 2.6% of 220,000 active; AID 1347165; active = well fitted inhibition curve with a large enough effect; note: 0% is about no effect; nearly all actives have a fitted effect of over 70% in size
Target sequence (Q9UGL1 whole entry, looked up): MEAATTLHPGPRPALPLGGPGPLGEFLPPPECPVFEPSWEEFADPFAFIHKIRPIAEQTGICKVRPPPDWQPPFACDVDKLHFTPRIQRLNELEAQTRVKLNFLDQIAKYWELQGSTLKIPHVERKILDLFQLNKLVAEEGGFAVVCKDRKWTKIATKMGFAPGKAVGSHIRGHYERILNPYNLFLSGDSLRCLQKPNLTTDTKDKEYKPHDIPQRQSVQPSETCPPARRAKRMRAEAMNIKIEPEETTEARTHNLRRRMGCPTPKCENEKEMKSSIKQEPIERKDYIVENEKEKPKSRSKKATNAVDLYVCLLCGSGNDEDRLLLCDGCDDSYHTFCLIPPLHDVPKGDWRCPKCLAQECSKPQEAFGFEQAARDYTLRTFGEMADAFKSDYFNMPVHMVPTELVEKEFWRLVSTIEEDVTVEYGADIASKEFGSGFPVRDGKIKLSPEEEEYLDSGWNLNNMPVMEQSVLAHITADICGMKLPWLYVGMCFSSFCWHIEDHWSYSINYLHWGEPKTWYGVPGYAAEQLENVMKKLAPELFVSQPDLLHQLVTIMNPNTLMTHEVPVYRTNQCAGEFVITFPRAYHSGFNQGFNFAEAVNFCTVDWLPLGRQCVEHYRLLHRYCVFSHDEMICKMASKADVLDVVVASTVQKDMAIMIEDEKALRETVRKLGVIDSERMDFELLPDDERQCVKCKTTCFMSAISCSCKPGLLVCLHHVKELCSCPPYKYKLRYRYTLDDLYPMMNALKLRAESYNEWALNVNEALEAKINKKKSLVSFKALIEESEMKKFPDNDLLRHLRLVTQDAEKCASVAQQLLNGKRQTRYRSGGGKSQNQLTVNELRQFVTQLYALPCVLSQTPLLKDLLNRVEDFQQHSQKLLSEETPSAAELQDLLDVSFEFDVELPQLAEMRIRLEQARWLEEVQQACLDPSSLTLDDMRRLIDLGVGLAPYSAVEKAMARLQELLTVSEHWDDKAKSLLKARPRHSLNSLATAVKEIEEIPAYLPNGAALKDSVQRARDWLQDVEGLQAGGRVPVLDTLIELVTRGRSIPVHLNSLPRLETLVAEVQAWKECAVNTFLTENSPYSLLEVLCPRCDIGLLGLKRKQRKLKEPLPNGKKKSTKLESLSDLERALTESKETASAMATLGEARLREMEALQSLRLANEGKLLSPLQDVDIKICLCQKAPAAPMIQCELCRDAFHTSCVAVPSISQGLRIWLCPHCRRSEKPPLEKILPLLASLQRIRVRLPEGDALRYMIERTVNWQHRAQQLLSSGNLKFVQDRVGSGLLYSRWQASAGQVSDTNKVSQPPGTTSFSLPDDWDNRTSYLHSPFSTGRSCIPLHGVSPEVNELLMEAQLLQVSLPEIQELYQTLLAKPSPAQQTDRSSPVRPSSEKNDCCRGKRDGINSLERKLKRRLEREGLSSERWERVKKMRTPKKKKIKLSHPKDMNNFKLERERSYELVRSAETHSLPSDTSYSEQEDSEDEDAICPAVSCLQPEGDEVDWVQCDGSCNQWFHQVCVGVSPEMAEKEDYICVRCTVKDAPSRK
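Measured: NADH fluorescence change, 30 min, RT. System: KDM5BΔAP 200 nM final, H3K4me3 peptide, α-KG, Fe(II), ascorbate, NAD⁺ plus FDH, pH 7.5 HEPES. Compounds: titrated, 10 min pre-incubation with enzyme.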
Starred values were filed as active, the others as inactive; i = inactive. The full list was thinned out, with hits kept by preference. Potency is the fitted concentration of half-maximal effect.

SMILES	KDM5B inh
CN(C)S(=O)(=O)N1CCC(Nc2cccnc2)C1 (centres undefined)	8.9µM*
COc1ccc(-c2onc(C)c2C(=O)NCCCOC(C)C)cc1	i
N#Cc1cccc(NC(=O)c2ccc3c(c2)NC(=O)CS3)c1	i
O=C(CCC1CCCC1)NCc1nnc2c(-c3nc(C4CC4)no3)cccn12	11µM*
O=C(NCc1ccccc1OC(F)(F)F)c1ccccc1C(F)(F)F	i
Cc1c(-c2ccccc2)oc2c(C(=O)OCC(=O)OC(C)(C)C)cccc2c1=O	i
O=C(N[C@H]1CO[C@H]2[C@@H]1OC[C@@H]2Nc1nccc(-c2cccc(F)c2)n1)c1cccs1	35µM*
CCC(C)C(=O)Nc1c(C(=O)OC)n(CC2CCCO2)c2ncc(NC(C)CO)cc12 (centres undefined)	28µM*
O=C(NCc1ccc2c(c1)OCO2)c1nn(-c2ccc(Cl)cc2)nc1CO	i
COc1ccccc1CN1Cc2cc(NC(=O)Cc3ccc(F)cc3)ccc2OC(C)C1=O (centres undefined)	i
Cc1nnc(C(=O)Nc2cccc(C(=O)NCc3ccc4c(c3)OCO4)c2)s1	i
COc1ccc(S(=O)(=O)NCCNc2ncnc3c2c(C)nn3C)cc1	i
CN(C)CCCOCC1(C)COc2ccc(C(=O)Nc3ccc(F)c(Cl)c3)cc2N1 (centres undefined)	28µM*
CN(C)c1cccc(-c2cc3c(cn2)CN(Cc2cccnc2)CCN3)c1	i
COc1cccc(-c2ncc[nH]2)c1	i
Cc1ccccc1C(=O)Nc1nonc1-c1ccc(Cl)cc1	i
COCCn1ccc2c(C3=CCOCC3)nc(-c3cccc4[nH]ccc34)cc21	35µM*
COc1ccc(-c2ccnc3nc(CCC4CCCC4)nn23)cc1OC	13µM*
Oc1ccc(Cl)cc1C=NCc1ccc(Cl)cc1	i
CCCOCCCNC(=O)c1c(C)noc1-c1ccc2c(c1)OCO2	28µM*
Cc1ccccc1-n1c(SC(C)C(=O)c2ccc(F)c(F)c2)nnc1N1CCOCC1 (centres undefined)	i
Cc1ccc(/C=N/N=C(c2ccccc2)c2ccccc2)o1	i
COc1ccc(-c2noc(-c3cccn3CC(=O)Nc3cccc(Cl)c3C)n2)cc1F	i
COc1ccc(S(=O)(=O)Nc2cc(C)cc(C)c2)c2cccnc12	i
Cn1cc(C(=O)NC2(C)CCS(=O)(=O)C2)c2ccccc21 (centres undefined)	i
SMILES	KDM5B inh
Cc1nc2ccccc2nc1SCC(=O)NC(C)c1cccc2ccccc12 (centres undefined)	i
COc1ccccc1CNC(=O)CS(=O)(=O)c1ccccc1	i
CCOc1nccnc1NC1CCN(C(=O)Cc2cccs2)CC1	32µM*
CC(=O)Nc1cccc(C(=O)NCc2nnc3ccc(-c4ccccc4)nn23)c1	32µM*
CC1CCCN(c2ccc(C=O)cc2)C1 (centres undefined)	i
CCCc1cc(CN(C)c2nc(CCN)nc3sc(C)c(C)c23)[nH]n1	22µM*
Cc1ccc(C2Cn3nnc(-c4noc(-c5ccccc5Cl)n4)c3CO2)cc1 (centres undefined)	i
Cc1nc(-c2cccs2)c(CC(=O)N2CCc3ccccc3C2)s1	i
c1coc(C(CNC2CCCC2)N2CCCC2)c1 (centres undefined)	i
CC(NC(=O)c1cc(Cl)nc(Cl)c1)C1CC2CCC1C2 (centres undefined)	i
CS(=O)(=O)N[C@H]1C[C@H]2C(=O)Nc3ccc(-c4cccc(C(F)(F)F)c4)cc3C(=O)N2C1	i
Cc1ccc(C(=O)OCCOc2ccc(C#N)cc2)cc1F	i
COc1ccc(-c2nc(CSCC(=O)NCC(C)C)co2)cc1	i
CC(C)c1ccc(-n2ccc3nc(N4CCCC4)ncc3c2=O)cc1	i
C=CCNC(=O)c1ccc2cncn2c1	32µM*
COC(=O)N1CCn2c(nn(-c3ccc([N+](=O)[O-])cc3)c2=O)C1	i
CN1CCc2[nH]cnc2C12CCN(C(=O)c1cc(=O)[nH]c3ccccc13)CC2	20µM*
Fc1ccc(Nc2ncnc3onc(-c4ccc(Cl)cc4)c23)cc1	i
CCNC(=O)C1CCCN(c2ncnc3onc(C)c23)C1 (centres undefined)	i
COc1ccc(Cl)cc1NC(=O)Nc1ccc2c(c1)oc(=O)n2C	i
COc1ccc(Cl)cc1C(=O)N1CCC(COc2ccc3c(cnn3CCC(=O)O)c2)CC1	i
COc1ccc(NC(=O)c2ccc3c(c2)CCCC3)cc1	i
O=C(Nc1cccc2c1CCCC2)N1CCCC(OCc2cccnc2)C1 (centres undefined)	i
COc1cc(F)ccc1-c1cc(C(=O)NCc2c(C)cc(C)[nH]c2=O)c2c(c1)N(C(C)C)CCO2	32µM*
Clc1ccc(CSc2nc3ncccc3[nH]2)cc1Cl	i
SMILES	KDM5B inh
O=C(Cc1cccs1)N1CCCN(c2cc(-c3ccc(Br)cc3)[nH]n2)CC1	i
O=C(c1cc(C(F)(F)F)[nH]n1)N1CC[C@@H](c2ccc(F)cc2)[C@H](O)C1	i
COc1ccc(NC(=O)c2ccc(Cn3ccn4nc5c(c4c3=O)CCCC5)cc2)cc1	i
COc1ccc(-c2ccc(CN)cc2)cc1	i
COc1cccc(CC(=O)NCc2nnc3cc(-c4nc(C(C)C)no4)ccn23)c1	28µM*
CCC(=O)N1CCc2c(sc3ncnc(NCc4ccccc4)c23)C1	32µM*
CSCc1ccc(C(=O)Nc2ccc(F)cc2Cl)o1	i
NC(=O)c1cccc(-c2cc(-c3ccncc3)c3cncn3c2)c1	i
CC(C)CNC(=O)c1ccc2c(c1)C1(CCCN(CC3CC3)C1)CN2C (centres undefined)	35µM*
COc1ccc(-c2noc(CSc3nnc(-c4ccco4)n3C)n2)c(OC)c1	i
O=C(/C=C/c1cccs1)c1cc2ccccc2o1	i
COc1ccc(/C=C2\Oc3cc(OC(=O)C(C)(C)C)ccc3C2=O)c(OC)c1	i
CC(=O)N[C@@H](Cc1c[nH]c2ccccc12)C(=O)NC1CCCCCC1	i
O=C(O)CCn1cc(C(C(=O)O)N2CCCC2)c2ccc(Br)cc21 (centres undefined)	i
O=C(NCc1cccs1)c1nc(-c2cccc(C(F)(F)F)c2)c2cnccn12	16µM*
COc1ccc(CN2CCOc3nc(-c4ccc(F)cc4F)ncc3C2=O)cc1	i
Cc1cc2oc(=O)cc(CN3CCN(CC(=O)N4CCCCC4C)CC3)c2cc1C (centres undefined)	i
CCCNc1c(NC(=O)Nc2ccc(C)c(Cl)c2)c(=O)oc2ccccc12	i
CCCCn1c(N)c(N(CC)C(=O)C2Cc3ccccc3C(=O)O2)c(=O)[nH]c1=O (centres undefined)	i
Cc1noc(C)c1-c1cc2c(cc(C)n2C)c(-c2ccc(CO)cc2)n1	i
Cc1c(Cl)cccc1N=C1NN=C(c2ccc3c(c2)CC(C)N3S(C)(=O)=O)CS1 (centres undefined)	i
COc1ccc(CCC(=O)N2CCCC(c3nc(C4CCOCC4)no3)C2)cc1 (centres undefined)	i
Cc1[nH]c(C)c(S(=O)(=O)Nc2cccc3c2CCCC3)c1C(=O)N1CCCCC1	i
CN(C)C[C@@H]1CN(c2ccccn2)C[C@H]1NC(=O)NC(C)(C)C	32µM*
Cc1ccc(C2=NN(C(=O)Cn3nnc(-c4ccc(C(N)=O)cc4)n3)C(c3ccco3)C2)cc1 (centres undefined)	i
SMILES	KDM5B inh
Cc1ccc(C2=NC3(CCN(C(=O)c4cccc(N(C)C)c4)CC3)ON2)cc1	i
Cc1cc(C)c2c(-n3cccc3)c(C(=O)NCCc3ccc(Cl)cc3)sc2n1	i
O=C(O)c1cccc(-c2cc(C(F)(F)F)ccc2Cl)c1	i
CCn1c(CNC(=O)c2ccccc2F)nnc1SCCOc1ccccc1	i
CSc1ccc(C(C)NC(=O)c2ccccc2Cl)cc1 (centres undefined)	i
CC(Oc1ccc(Cl)cc1Cl)C(=O)N1CCN(C(=O)c2ccco2)CC1 (centres undefined)	i

High-throughput results: PubChem BioAssay, National Center for Advancing Translational Sciences (NCATS)
